Experimental data published in PubChem BioAssay (Tox21).
“And” between values parts separate entries of the source, which are not always exact repeats. Equal values may be shown once. Results filed as inconclusive are left out. The source made the active and inactive calls. Unless noted, calls come from the whole dose curve; as a rule, active = well fitted curve in the direction sought with a large enough effect in the repeat runs; inconclusive = weak or mixed curves; inactive = no such curve, though single readings can be large; an effect the other way counts as inactive or inconclusive.

Legend:
[1] = qHTS assay to identify small molecule antagonists of the glucocorticoid receptor (GR) signaling pathway - cell viability counter screen (AID 720693); note: nearly all actives have a fitted effect of over 55% in size; note: potency is the fitted concentration of half-maximal effect
[2] = qHTS assay for identifying genotoxic compounds that show differential cytotoxicity against isogenic chicken DT40 cell lines with known DNA damage response pathways - Rev3 mutant cell line (AID 743014); note: nearly all actives have a fitted effect of over 55% in size; note: potency is the fitted concentration of half-maximal effect
[3] = qHTS assay for identifying genotoxic compounds that show differential cytotoxicity against isogenic chicken DT40 cell lines with known DNA damage response pathways - Rad54/Ku70 mutant cell line (AID 743015); note: nearly all actives have a fitted effect of over 60% in size; note: potency is the fitted concentration of half-maximal effect
[4] = qHTS assay to identify small molecule antagonists of the androgen receptor (AR) signaling pathway - cell viability counter screen (AID 743033; note: nearly all actives have a fitted effect of over 45% in size; note: potency is the fitted concentration of half-maximal effect)
[5] = molecular target: Androgen receptor (Homo sapiens) (UniProt P10275); test: qHTS assay to identify small molecule agonists of the androgen receptor (AR) signaling pathway (AID 743036; active = well fitted activation curve with a large enough effect in the signal ratio in the repeat runs, with a control signal flat, not every such curve was filed as active; the % refers to the signal ratio; note: potency is the fitted concentration of half-maximal effect)
Androgen receptor (Homo sapiens), sequence (P10275 whole entry, looked up): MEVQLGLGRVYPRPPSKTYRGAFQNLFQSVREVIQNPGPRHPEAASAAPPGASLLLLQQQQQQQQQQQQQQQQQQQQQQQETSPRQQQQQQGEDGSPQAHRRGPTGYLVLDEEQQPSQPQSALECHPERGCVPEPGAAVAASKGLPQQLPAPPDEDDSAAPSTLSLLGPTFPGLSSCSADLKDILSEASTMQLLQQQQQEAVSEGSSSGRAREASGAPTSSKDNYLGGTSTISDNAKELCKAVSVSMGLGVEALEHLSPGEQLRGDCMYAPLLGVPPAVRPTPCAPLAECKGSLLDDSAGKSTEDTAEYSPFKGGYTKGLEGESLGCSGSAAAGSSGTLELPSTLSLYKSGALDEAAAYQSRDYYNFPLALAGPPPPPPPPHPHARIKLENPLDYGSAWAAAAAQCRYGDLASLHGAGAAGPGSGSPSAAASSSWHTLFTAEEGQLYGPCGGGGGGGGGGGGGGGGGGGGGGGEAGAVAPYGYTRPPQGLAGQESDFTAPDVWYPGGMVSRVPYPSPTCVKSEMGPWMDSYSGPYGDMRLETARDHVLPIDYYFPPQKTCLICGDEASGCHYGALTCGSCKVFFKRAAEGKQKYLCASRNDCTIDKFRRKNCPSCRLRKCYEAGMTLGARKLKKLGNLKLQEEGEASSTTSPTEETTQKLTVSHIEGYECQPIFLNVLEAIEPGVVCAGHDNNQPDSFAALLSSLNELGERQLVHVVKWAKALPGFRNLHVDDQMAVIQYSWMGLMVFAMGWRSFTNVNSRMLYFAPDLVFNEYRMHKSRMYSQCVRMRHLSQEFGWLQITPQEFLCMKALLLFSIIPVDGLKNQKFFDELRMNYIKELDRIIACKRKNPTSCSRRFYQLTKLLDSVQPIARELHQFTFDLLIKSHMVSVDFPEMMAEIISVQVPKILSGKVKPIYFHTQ
Summary of the method: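 Activation was read as beta-lactamase FRET signal from LiveBLAzer B/G substrate, added for 2 h at room temperature. Before that, GeneBLAzer AR-UAS-bla GripTite (HEK293) cells had 16 h compound exposure at 37C.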

[6] = molecular target: Androgen receptor (Homo sapiens) (UniProt P10275); test: qHTS assay to identify small molecule agonists of the androgen receptor (AR) signaling pathway using the MDA cell line (AID 743040; note: nearly all actives have a fitted effect of over 20% in size)
Summary of the method: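 Luciferase read-out, ONE-Glo, 30 min RT. Cells: MDA-kb2 AR-luc, MMTV promoter with AR and GR response elements. Compound exposure 16 h, 37C, 0% CO2, after 5 h pre-incubation. qHTS agonist mode.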

[7] = molecular target: Androgen receptor (Homo sapiens) (UniProt P10275); test: qHTS assay to identify small molecule antagonists of the androgen receptor (AR) signaling pathway using the MDA cell line (AID 743042; note: nearly all actives have a fitted effect of over 55% in size)
Summary of the method: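 MDA-kb2 breast carcinoma cells carrying MMTV-luciferase (AR/GR responsive) were co-treated with compounds and the agonist R1881 for 16 h at 37C. Inhibition read as ONE-Glo luminescence; CellTiter-Fluor fluorescence measured in parallel for cytotoxicity.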

[8] = qHTS assay for identifying genotoxic compounds that show differential cytotoxicity against isogenic chicken DT40 cell lines with known DNA damage response pathways - wild type cell line (AID 743012); note: nearly all actives have a fitted effect of over 60% in size; note: potency is the fitted concentration of half-maximal effect
Summary of the method: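 Endpoint: CellTiter-Glo luminescence, 30 min RT. Cells: wild type DT40, 300/well. Exposure: compounds in DMSO, 40 h, 37 C/5% CO2, after ~0.5 h pre-incubation.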

[9] = qHTS assay to identify small molecule antagonists of the thyroid receptor (TR) signaling pathway - cell viability counter screen (AID 743064); note: nearly all actives have a fitted effect of over 50% in size; note: potency is the fitted concentration of half-maximal effect
Summary of the method: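 In-well cytotoxicity read by CellTiter-Fluor (30 min, 37 C) following 23.5 h exposure of GH3 cells bearing a TRE-luciferase sensor. Compounds were added alongside 1 nM (final) T3 to drive TR transactivation.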

[10] = qHTS assay to identify small molecule antagonists of the androgen receptor (AR) signaling pathway using the MDA cell line - cell viability counter screen (AID 743041; note: nearly all actives have a fitted effect of over 45% in size; note: potency is the fitted concentration of half-maximal effect)
Summary of the method: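 Cytotoxicity counter screen: MDA-kb2 AR-luc cells, compound + R1881, 16 h, 37C, 0% CO2; CellTiter-Fluor added at 15.5 h, fluorescence read after 30 min.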

Measured: Potency

O=S(=O)(O)c1ccc(Nc2nc(Nc3ccc(/C=C/c4ccc(Nc5nc(Nc6ccc(S(=O)(=O)O)cc6)nc(N(CCO)CCO)n5)cc4S(=O)(=O)O)c(S(=O)(=O)O)c3)nc(N(CCO)CCO)n2)cc1
inactive: [1] | [2] | [3] | [4] | [6] | [7]
active: [5] 33.1 µM

Cc1cc(C(C)(C)C)cc(C)c1CC1=NCCN1
inactive: [1] | [8] | [3] | [9]

C=CCn1c(=O)n(CC=C)c(=O)n(CC=C)c1=O
inactive: [1] | [8] | [3] | [4] | [10] | [9]

COc1cccc(OC)c1C(=O)O
inactive: [1] | [2] | [3] | [4] | [10] | [9]

CN1CCC[C@@H]1CCO[C@](C)(c1ccccc1)c1ccc(Cl)cc1
active: [2] 10.6 µM | [3] 21.1 µM | [9] 23.7 µM
inactive: [1] | [4] | [10]

C#CC1(O)CC[C@H]2[C@@H]3CCC4=CCCC[C@@H]4[C@H]3CC[C@@]21C (stereo partly specified)
inactive: [1] | [4] | [10]
active: [8] 11.4 µM and 13.7 µM | [9] 30.6 µM

OC1CCCc2ccccc21 (stereo unspecified)
inactive: [1] | [8] | [4] | [10] | [9]

CCCCCCCCCCCCCCCC[N+](C)(C)CC
active: [1] 13.4 µM and 17.4 µM | [8] 376 nM and 866 nM | [3] 473 nM and 866 nM | [4] 9.52 µM and 21.9 µM | [10] 18.8 µM and 43.4 µM | [9] 5.96 µM and 15.4 µM

O=C1C(c2[nH]c3ccc(S(=O)(=O)O)cc3c2O)=Nc2ccc(S(=O)(=O)O)cc21
inactive: [1] | [8] | [4] | [10] | [9]

Cc1ccc(O)c(O)c1
active: [1] 53.4 µM | [2] 13.3 µM | [3] 21.1 µM | [9] 29.8 µM
inactive: [4] | [10]

CN(C)Cc1ccccc1O
inactive: [1] | [2] | [3] | [4] | [5] | [6] | [7] | [9]

CNc1ccc([N+](=O)[O-])cc1
inactive: [1] | [4] | [7]
active: [2] 68.7 µM | [3] 68.7 µM

OC/C=C/CO
inactive: [1] | [8] | [3] | [4] | [10] | [9]

CCC(COC(=O)CCS)(COC(=O)CCS)COC(=O)CCS
inactive: [1] | [8] | [4] | [10]

CCCCCCCCCCCCOC(=O)c1ccc(O)cc1
active: [1] 24.7 µM | [9] 30.9 µM
inactive: [8] | [3] | [4] | [10] | [7]

O=C(O)CCN(C1(C(=O)NO)CCCC1)S(=O)(=O)c1ccc(Oc2ccc(F)cc2)cc1
inactive: [1] | [8] | [3] | [4] | [10] | [9]

Nc1nc(-c2ccccc2)cs1
inactive: [1] | [8] | [4] | [10]

C#C[C@]1(OC(C)=O)CC[C@H]2[C@@H]3CCC4=C[C@@H](OC(C)=O)CC[C@@H]4[C@H]3CC[C@@]21C
inactive: [1] | [4] | [10]
active: [2] 10.6 µM and 16.8 µM | [3] 10.6 µM and 11.9 µM

OC1CCC(C2CCCCC2)CC1 (stereo unspecified)
inactive: [1] | [8] | [4] | [10] | [9]

Cc1cc(C(C)(C)C)c(O)c(C)c1Cn1c(=O)n(Cc2c(C)cc(C(C)(C)C)c(O)c2C)c(=O)n(Cc2c(C)cc(C(C)(C)C)c(O)c2C)c1=O
inactive: [1] | [2] | [3] | [4] | [9]
